MCF10A rerep – induces DNA re-replication in MCF 10a normal breast cells. MCF 10A DNA re-replication, Hoechst nuclear intensity, 48 h. Potency, µM (titrated, usually from 46.1 µM), without a hit: top-dose activity, positive = re-replication, hits mostly activators. actives 2.9% (n = 350,000). AID 624296; also: potency is read from the fitted curve at half-maximal effect; % of control where 0% means no effect; nearly all actives have a fitted effect of over 50% in size
RORg inh – ROR gamma (mouse) transcription inhibition; actives 5.4% (n = 310,000); P51450; Drosophila S2 Gal4-RORgamma UAS-luciferase reporter, 20 h; Potency, µM (top dose mostly 53.6 µM), inactives show top-dose activity change, negative = inhibition, actives largely listed as inhibitors; also: potency is read from the fitted curve at half-maximal effect; % is scaled to controls: 0 for no effect and ±100 for the full control effect; nearly all actives have a fitted effect of over 60% in size
Target sequence (P51450 whole entry, looked up, the tested form may be a part): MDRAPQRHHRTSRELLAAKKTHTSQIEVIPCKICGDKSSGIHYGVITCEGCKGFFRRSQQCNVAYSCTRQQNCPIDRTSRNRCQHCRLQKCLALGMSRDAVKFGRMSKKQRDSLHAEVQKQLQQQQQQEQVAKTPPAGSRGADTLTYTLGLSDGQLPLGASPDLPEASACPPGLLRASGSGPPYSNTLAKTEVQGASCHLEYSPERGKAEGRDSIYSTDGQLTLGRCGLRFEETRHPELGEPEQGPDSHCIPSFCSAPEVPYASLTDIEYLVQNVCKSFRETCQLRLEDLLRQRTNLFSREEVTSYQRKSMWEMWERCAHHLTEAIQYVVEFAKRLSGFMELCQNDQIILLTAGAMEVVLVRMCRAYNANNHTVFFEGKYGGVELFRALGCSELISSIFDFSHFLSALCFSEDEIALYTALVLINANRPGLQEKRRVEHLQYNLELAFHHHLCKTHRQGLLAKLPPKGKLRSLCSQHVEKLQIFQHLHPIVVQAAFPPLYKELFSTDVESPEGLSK
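Drosophila Schneider cells stably carrying a metallothionein-driven Gal4 DBD–ROR gamma fusion and a UAS-Photinus luciferase reporter were exposed to compound for 1 hr, then induced with copper sulfate (700 uM final) for 20 hr at ambient temperature before luminescence reading.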
VP16 counter – counter-screen for ROR gamma inhibitors: Gal4-VP16 reporter; Drosophila S2 Gal4-VP16 UAS-luciferase, luminescence, 20 h; Potency, µM (doses to about 53.6 µM), for inactives: at the highest dose activity, negative = inhibition, most hits filed as inhibitors; actives 3.5% (n = 310,000); AID 2546;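 also: Gal4-VP16 expression switched on by copper sulfate through the metallothionein promoter; potency is read from the fitted curve at half-maximal effect; % is scaled to controls: 0 for no effect and ±100 for the full control effect; nearly all actives have a fitted effect of over 50% in size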
SW480 rereplic – DNA re-replication induction in SW480 cells; Potency, µM (top dose mostly 46.1 µM), for the others: at the top dose re-replication activation, hits mostly activators; SW480 DNA re-replication, Hoechst DNA content imaging, 48 h; actives 1.8% (n = 340,000); also: potency is read from the fitted curve at half-maximal effect; % of control where 0% means no effect; nearly all actives have a fitted effect of over 55% in size
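Image-based DNA-content assay: after two days of treatment, nuclei were labelled with the DNA dye Hoechst and imaged, and hits were compounds raising the count of nuclei showing high fluorescence intensity.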
Chronic BCR inh – chronic active BCR signaling inhibition. Potency, µM (titrated, usually from 46.1 µM), for inactives: at the highest dose activity change, negative = inhibition, actives largely listed as inhibitors. actives 0.05% (n = 340,000). ABC-DLBCL IkBa-CBG/CBR reporter, luminescence ratio, 4 h; active = well fitted inhibition curve with a large enough effect in the signal ratio, with a control signal flat, not every such curve was filed as active; inconclusive = small, poorly fitted or top-dose-only effect, or effect the other way, or a change in a side signal; the % refers to the signal ratio;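 also: potency is read from the fitted curve at half-maximal effect; plate controls were basal doxycycline-induced cells for no effect and cells given 10 µM MG132 for full effect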
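TMD8 ABC-DLBCL cells carrying doxycycline-inducible green luciferase fused to IkappaBalpha plus unfused red luciferase were exposed to compounds (up to 46 uM) for 4 hrs at 37C. Activity came from the overlap-corrected green/red luminescence ratio.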
Giardia killer – Giardia lamblia killing; Giardia lamblia trophozoite viability; activity change, % at 7.66 µM, hits read low; actives 0.15% (n = 340,000); AID 540267; in the data active = activity change below about -80%; inconclusive = between about -30% and that limit;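 also: parasites exposed to compound for two days anaerobically before the ATP read; % is scaled to controls: 0 for no effect and ±100 for the full control effect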
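Viability, read as ATP luminescence: trophozoites at 100 cells/well, compound added, 48 hrs anaerobic at 37 deg C, then 15-30 min room-temperature development before reading.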
Starred values were filed as active, the others as inactive; [ ] = remark or other dose. Rows were chosen to be rich in hits. Some 8.3% of all compounds tested hit in one or more screens of this group. Unless noted, calls follow the shape of the dose curve; as a rule, active = well fitted curve in the direction sought with a large enough effect; inconclusive = small, poorly fitted or top-dose-only effect, or another doubt; inactive = no such curve, though single readings can be large; an effect the other way counts as inactive or inconclusive.

Results for Nc1nc2ccccc2n1C(=O)c1cccs1 ?
MCF10A rerep: 2%; RORg inh: 0.89µM*; VP16 counter: 2.8µM*; SW480 rereplic: 3%; Chronic BCR inh: inconclusive; Giardia killer: -25

Results for Cn1c(SCC(=O)N/N=C/C=C\c2ccco2)nc2ccccc21 ?
MCF10A rerep: 11%; RORg inh: 0.4µM*; VP16 counter: inconclusive; SW480 rereplic: 2%; Chronic BCR inh: 1%; Giardia killer: -3

How did c1ccc(CNc2ncnc3c2ncn3C2CCCCO2)cc1 (centres undefined) do in these assays?
MCF10A rerep: 16µM*; RORg inh: inconclusive; VP16 counter: 11%; SW480 rereplic: 29%; Chronic BCR inh: inconclusive; Giardia killer: -13

Results for COCC(=O)N1CCC2(CC1)CN(Cc1cc(C(F)(F)F)cc(C(F)(F)F)c1)C2 ?
RORg inh: -9%; VP16 counter: 8%

Results for Cc1ccnc(NC(=O)c2cc3ccccc3o2)c1 ?
MCF10A rerep: 0%; SW480 rereplic: -1%; Chronic BCR inh: inconclusive; Giardia killer: inconclusive

Results for O=C(NCC(=O)N1CCCC(C(F)(F)F)C1)c1ccc(Oc2ccccc2)cc1 (centres undefined) ?
MCF10A rerep: 9%; RORg inh: 8.9µM*; VP16 counter: 13µM*; SW480 rereplic: 2%; Chronic BCR inh: inconclusive; Giardia killer: 13

What do the screens show for `COc1ccccc1S(=O)(=O)Cc1ccc(C(=O)N2CCN(c3ccccc3)CC2)o1`?
MCF10A rerep: 11%; RORg inh: 31%; VP16 counter: 7%; SW480 rereplic: 11%; Chronic BCR inh: inconclusive; Giardia killer: -13

What do the screens show for `CCCCCCc1cc2cc(/C(N)=N/NC(=O)c3ccncc3)c(=O)oc2cc1O`?
MCF10A rerep: 1.3µM*; SW480 rereplic: 1.6µM*; Chronic BCR inh: 1%; Giardia killer: -19

What do the screens show for `O=C(C1CC(=O)N(c2ccc3c(c2)OCCO3)C1)N1CCN(S(=O)(=O)c2cccc(F)c2)CC1` (centres undefined)?
MCF10A rerep: -1%; SW480 rereplic: 0%; Giardia killer: -3

What do the screens show for `COc1ccc(OC)c(/C=C(\NC(=O)c2ccccc2)C(=O)N/N=C/c2ccc(C)s2)c1`?
MCF10A rerep: -17%; RORg inh: inconclusive; VP16 counter: inconclusive; SW480 rereplic: -2%; Chronic BCR inh: 2%; Giardia killer: -18

Results for COc1ccc(C(=O)Cc2ccccc2)cc1OC ?
MCF10A rerep: -5%; RORg inh: -2%; VP16 counter: 5%; SW480 rereplic: -699%; Chronic BCR inh: -2%; Giardia killer: 9

Results for C/C(=N\NC(=O)CNC(=O)c1cccs1)c1ccc(Cl)c(Cl)c1 ?
MCF10A rerep: inconclusive; RORg inh: 9%; VP16 counter: 0%; SW480 rereplic: 3.7µM*; Chronic BCR inh: inconclusive; Giardia killer: -10

What do the screens show for `C=CCC[C@@H](Cc1ccc(F)cc1)C(=O)OC[C@@H](Cc1c[nH]c2ccccc12)NC(=O)[C@H](CC=C)CC(=O)N(CCO)Cc1ccccc1`?
MCF10A rerep: 23µM*; SW480 rereplic: inconclusive; Chronic BCR inh: inconclusive; Giardia killer: 10

Results for CC(C)(C)c1ccc(C(=O)Nc2nnc(C3=COCCO3)o2)cc1 ?
MCF10A rerep: inconclusive; RORg inh: 0.18µM*; VP16 counter: inconclusive; SW480 rereplic: 13%; Chronic BCR inh: -7%; Giardia killer: -22

Results for Cc1cccc(NC(=O)CSc2ncnc3nc[nH]c23)c1C ?
MCF10A rerep: 23µM*; RORg inh: 13%; VP16 counter: -1%; SW480 rereplic: inconclusive; Chronic BCR inh: inconclusive; Giardia killer: 2

Results for O=C(COC(=O)c1ccccn1)NCc1ccccc1Cl ?
MCF10A rerep: -56%; RORg inh: 15%; VP16 counter: -3%; SW480 rereplic: -31%; Chronic BCR inh: 2%; Giardia killer: 45

Results for CCCCOC(=O)c1ccc(NC(=O)C(=O)CC(=O)c2ccc(OC)cc2)cc1 ?
MCF10A rerep: 15µM*; RORg inh: -41%; VP16 counter: inconclusive; SW480 rereplic: 0%; Chronic BCR inh: 0%; Giardia killer: 1

How did CCCC[C@@H](CN[C@H](C)CNC)NCC1CCC(C(C)(C)C)CC1 (some centres undefined) do in these assays?
MCF10A rerep: inconclusive; RORg inh: 11µM*; VP16 counter: -24%; SW480 rereplic: -8%[9.22 µM]; Chronic BCR inh: inconclusive; Giardia killer: 0

How did CCOc1cc(CNCCc2ccc(S(N)(=O)=O)cc2)cc(Cl)c1OCc1ccccc1 do in these assays?
MCF10A rerep: 1%; RORg inh: 3%; VP16 counter: inconclusive; SW480 rereplic: inconclusive; Chronic BCR inh: 0%; Giardia killer: -11

What do the screens show for `Cc1c(NC(=O)c2nn(CC(C)C)c(=O)c3ccccc23)c(=O)n(-c2ccccc2)n1C`?
MCF10A rerep: -4%; SW480 rereplic: 2%; Chronic BCR inh: 5%; Giardia killer: -12

How did Oc1ccc(/C=N/NC(=S)NC2CC3CCC2C3)cc1 (centres undefined) do in these assays?
MCF10A rerep: inconclusive; RORg inh: 2.5µM*; VP16 counter: 11µM*; SW480 rereplic: 13%; Chronic BCR inh: -7%; Giardia killer: -25

What do the screens show for `CCOC(=O)C(C)(C)N(Cc1cccc(C)c1)S(=O)(=O)c1cccc([N+](=O)[O-])c1`?
MCF10A rerep: 5%; RORg inh: 29%; VP16 counter: -13%; SW480 rereplic: -4%; Chronic BCR inh: inconclusive; Giardia killer: 6

Results for CCCCC[C@H](O)/C=C/C=C\C/C=C\C=C\[C@@H](O)CCCC(=O)O ?
RORg inh: 12%; VP16 counter: 6%

What do the screens show for `O=C(COc1ccc(Oc2ccccc2)cc1)NCc1cn2ccccc2n1`?
MCF10A rerep: 15µM*; RORg inh: 28%; VP16 counter: -9%; SW480 rereplic: inconclusive; Chronic BCR inh: inconclusive; Giardia killer: 1

What do the screens show for `O=C(CCC(=O)Nc1ccc(F)cc1)N/N=C/c1ccc(O)cc1`?
MCF10A rerep: -2%; RORg inh: -18%; VP16 counter: 2%; SW480 rereplic: -6%; Chronic BCR inh: -10%; Giardia killer: 17

How did Cc1ccc(C(=O)O/N=C(\N)c2cccc([N+](=O)[O-])c2)cc1 do in these assays?
MCF10A rerep: 1%; RORg inh: 2%; VP16 counter: -13%; SW480 rereplic: -5%; Chronic BCR inh: inconclusive; Giardia killer: -15
